# Test results taken from ChEMBL document CHEMBL4296182, “CO-ADD screening of NIH NCI Diversity Set V”.
# Entries with a potency or affinity are not part of this list.
# Tested on: Candida albicans
# Conditions: 20 µM
row,SMILES,Inhibition [%]
1,Cc1cc2nc(-c3ccccn3)c(-c3ccccn3)nc2cc1C,1.37
2,CC1(C)CC(Nc2ccc(Nc3ccccc3)cc2)CC(C)(C)N1,1.33
3,Cc1cccc(C)c1NC(=O)NCc1ccco1,2.89
4,O=C1NCN(CCO)CN1,0.72
5,O=C(O)C(c1ccccc1)C1(O)CCCCC1 (stereo not given),0.92
6,CC(=O)OC1CCC2(C)C(=CCC3C2CCC2(C)C3CC3OC4(CCC(C)CN4)C(C)C32)C1 (stereo not given),6.33
7,O=C1CCCC1C(=O)Nc1ccc2ccccc2c1 (stereo not given),10.3
8,CCOP(=O)(OCC)/C(C#N)=C/c1ccc([N+](=O)[O-])cc1,0.88
9,Cc1nc(S)nc(O)c1CCC1OCCO1,-0.82
10,C=C(C)C(=O)Nc1ccc(NC(C)C)cc1,4.24
11,COC1OC(CO)C(N=C(C)C)C1O (stereo not given),0.83
12,Cc1ccc(Nc2ccc(N)cc2S(=O)(=O)O)cc1,3.65
13,Cc1ccc(C)c(C(=O)CCC(=O)O)c1,8
14,CCNc1ccccc1C(=O)O,5.51
15,O=C1COc2cccnc2N1,4.29
16,O=C1c2ccccc2C2=C3C(O)=NN=C3CCN12,5.2

# Tested on: Cryptococcus neoformans
# Conditions: Concentration 20 uM; ASSAY_TEST Inhibition of Fungal Growth; detection method Resazurin; Absorption (OD600-OD570); plate type 384well; NBS; CORNING #3640
row,SMILES,Inhibition [%]
1,CC(=O)OCCN1c2ccccc2Sc2cnccc21,-8.61
2,CCC/C(C)=C/c1ccc(CC)cn1,27.41
3,OCc1nnn(-c2ccccc2)c1CO,-6.38
4,Clc1ccc(-c2c(C3=NCCCN3)nnn2-c2ccc(Cl)cc2)cc1,-5.35
5,COc1ccc(C2OC3=Nc4cc(C)c(C)cc4NC3=C2O)cc1 (stereo not given),-7.87
6,CCOC(=O)C(C#N)C(=N)C1C(=O)OC2CCCCC21 (stereo not given),-12.86
7,CC(=O)Nc1ccc(S(=O)(=O)N=S(C)C)cc1,-12.86
8,CCCCSc1cc(O)nc(N)n1,-8.65
9,O=C(Nc1ccc(F)cc1)OCCOc1ccc([N+](=O)[O-])cc1,-9.23
10,COc1cc2oc3cc(C)oc(=O)c3c2cc1OC,-16.92
11,CCOC(=O)/C(C#N)=C/c1cccc(C)c1,-0.16
12,CCNC(=O)Oc1cccnc1O,-16.02
13,Brc1ccc(/N=N/c2ccc3ccccc3n2)cc1,43.68
14,OCc1cc(O)c(CO)nn1,1.1
15,C=C(C)CN1C(=O)C(C)S/C1=N/N=C1/SCC(=O)N1C (stereo not given),-8.83
16,CC(=O)CC[N+](C)(C)C.[I-],-9.72
17,CS(=O)(=O)O.OC(c1cc(C(F)(F)F)nc2c(Cl)cc(Cl)cc12)C1CCCCN1 (stereo not given),-0.51
18,OCCCCc1nccc2c1[nH]c1ccccc12,-8.33
19,c1ccc(-c2nnc(-c3ccccn3)s2)nc1,-18.42
20,O=c1oc2c(cc1O)oc(=O)c1cc(O)c(O)c(O)c12,-7.17

row,SMILES,Inhibition [%]
1,COc1ccc(C(=O)O)nc1C,-14
2,CC1=CN2C(c3cccc([N+](=O)[O-])c3)=NON(c3ccc(C)cn3)C2C=C1 (stereo not given),0.26
3,CN(C)c1ccc(/C=C(\C#N)C(=O)c2ccccc2)cc1,-12.58
4,Cc1cc2nc(-c3ccccn3)c(-c3ccccn3)nc2cc1C,-10.29
5,CC1(C)CC(Nc2ccc(Nc3ccccc3)cc2)CC(C)(C)N1,-0.13
6,Cc1cccc(C)c1NC(=O)NCc1ccco1,-10.4
7,O=C1NCN(CCO)CN1,-3.9
8,O=C(O)C(c1ccccc1)C1(O)CCCCC1 (stereo not given),-11.66
9,CC(=O)OC1CCC2(C)C(=CCC3C2CCC2(C)C3CC3OC4(CCC(C)CN4)C(C)C32)C1 (stereo not given),14.75
10,O=C1CCCC1C(=O)Nc1ccc2ccccc2c1 (stereo not given),-1.69
11,CCOP(=O)(OCC)/C(C#N)=C/c1ccc([N+](=O)[O-])cc1,-11.85
12,Cc1nc(S)nc(O)c1CCC1OCCO1,-7.17
13,C=C(C)C(=O)Nc1ccc(NC(C)C)cc1,-6.96
14,COC1OC(CO)C(N=C(C)C)C1O (stereo not given),-10.33
15,Cc1ccc(Nc2ccc(N)cc2S(=O)(=O)O)cc1,-9.37
16,Cc1ccc(C)c(C(=O)CCC(=O)O)c1,-5.46
17,CCNc1ccccc1C(=O)O,2.27
18,O=C1COc2cccnc2N1,-2.63
19,O=C1c2ccccc2C2=C3C(O)=NN=C3CCN12,-1.84
